Measured values published in ChEMBL document CHEMBL1961873, “Compounds: GSK PKIS; Assays: Nanosyn kinase panel” (2012).

Experiments:
[1] = system: Proto-oncogene tyrosine-protein kinase receptor Ret (Homo sapiens), P07949 [Y791F]; conditions: at 1 µM
[2] = molecular target: Macrophage-stimulating protein receptor (Homo sapiens) (UniProt Q04912); conditions: at 0.1 µM
[3] = molecular target: Macrophage-stimulating protein receptor (Homo sapiens) (UniProt Q04912); conditions: at 1 µM
[4] = molecular target: Proto-oncogene tyrosine-protein kinase ROS (Homo sapiens) (UniProt P08922); conditions: at 0.1 µM
[5] = molecular target: Proto-oncogene tyrosine-protein kinase ROS (Homo sapiens) (UniProt P08922); conditions: at 1 µM
[6] = molecular target: Proto-oncogene tyrosine-protein kinase Src (Homo sapiens) (UniProt P12931); conditions: at 0.1 µM
Chain of Proto-oncogene tyrosine-protein kinase Src (Homo sapiens) (P12931 2-536 limits assumed): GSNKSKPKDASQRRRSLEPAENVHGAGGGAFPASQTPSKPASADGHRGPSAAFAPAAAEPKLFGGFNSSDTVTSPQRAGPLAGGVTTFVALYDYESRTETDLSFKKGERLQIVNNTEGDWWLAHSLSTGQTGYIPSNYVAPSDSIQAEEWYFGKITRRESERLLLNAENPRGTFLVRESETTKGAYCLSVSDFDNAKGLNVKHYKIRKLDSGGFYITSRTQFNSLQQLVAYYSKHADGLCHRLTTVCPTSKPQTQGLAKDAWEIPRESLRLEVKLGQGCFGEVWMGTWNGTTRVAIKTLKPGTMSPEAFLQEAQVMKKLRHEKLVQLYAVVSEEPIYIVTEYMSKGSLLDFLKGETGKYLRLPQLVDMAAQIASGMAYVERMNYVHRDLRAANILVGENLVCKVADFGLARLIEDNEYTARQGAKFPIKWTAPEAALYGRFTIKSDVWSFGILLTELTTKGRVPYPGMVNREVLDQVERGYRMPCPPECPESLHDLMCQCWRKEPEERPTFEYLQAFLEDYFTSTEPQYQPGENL

[7] = molecular target: Proto-oncogene tyrosine-protein kinase Src (Homo sapiens) (UniProt P12931); conditions: at 1 µM
[8] = molecular target: Tyrosine-protein kinase Srms (Homo sapiens) (UniProt Q9H3Y6); conditions: at 0.1 µM
Chain of Tyrosine-protein kinase Srms (Homo sapiens) (Q9H3Y6 whole entry): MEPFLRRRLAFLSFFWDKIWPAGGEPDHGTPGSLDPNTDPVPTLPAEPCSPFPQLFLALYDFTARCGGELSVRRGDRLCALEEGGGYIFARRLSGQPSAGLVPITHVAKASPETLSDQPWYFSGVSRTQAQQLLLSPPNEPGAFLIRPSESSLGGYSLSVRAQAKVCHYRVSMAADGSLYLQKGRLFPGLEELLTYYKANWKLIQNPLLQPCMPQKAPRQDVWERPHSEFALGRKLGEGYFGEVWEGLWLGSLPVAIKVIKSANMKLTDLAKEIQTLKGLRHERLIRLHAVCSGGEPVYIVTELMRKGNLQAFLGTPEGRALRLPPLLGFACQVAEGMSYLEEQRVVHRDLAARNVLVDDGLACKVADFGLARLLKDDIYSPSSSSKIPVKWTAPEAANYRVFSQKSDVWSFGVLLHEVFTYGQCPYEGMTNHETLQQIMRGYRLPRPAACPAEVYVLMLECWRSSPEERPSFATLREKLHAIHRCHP

[9] = molecular target: Tyrosine-protein kinase Srms (Homo sapiens) (UniProt Q9H3Y6); conditions: at 1 µM
[10] = molecular target: Tyrosine-protein kinase SYK (Homo sapiens) (UniProt P43405); conditions: at 0.1 µM
[11] = molecular target: Tyrosine-protein kinase SYK (Homo sapiens) (UniProt P43405); conditions: at 1 µM
[12] = molecular target: T1, Tyrosine-protein kinase Tec (Homo sapiens) (UniProt P42680); conditions: at 0.1 µM
T1 sequence (whole entry): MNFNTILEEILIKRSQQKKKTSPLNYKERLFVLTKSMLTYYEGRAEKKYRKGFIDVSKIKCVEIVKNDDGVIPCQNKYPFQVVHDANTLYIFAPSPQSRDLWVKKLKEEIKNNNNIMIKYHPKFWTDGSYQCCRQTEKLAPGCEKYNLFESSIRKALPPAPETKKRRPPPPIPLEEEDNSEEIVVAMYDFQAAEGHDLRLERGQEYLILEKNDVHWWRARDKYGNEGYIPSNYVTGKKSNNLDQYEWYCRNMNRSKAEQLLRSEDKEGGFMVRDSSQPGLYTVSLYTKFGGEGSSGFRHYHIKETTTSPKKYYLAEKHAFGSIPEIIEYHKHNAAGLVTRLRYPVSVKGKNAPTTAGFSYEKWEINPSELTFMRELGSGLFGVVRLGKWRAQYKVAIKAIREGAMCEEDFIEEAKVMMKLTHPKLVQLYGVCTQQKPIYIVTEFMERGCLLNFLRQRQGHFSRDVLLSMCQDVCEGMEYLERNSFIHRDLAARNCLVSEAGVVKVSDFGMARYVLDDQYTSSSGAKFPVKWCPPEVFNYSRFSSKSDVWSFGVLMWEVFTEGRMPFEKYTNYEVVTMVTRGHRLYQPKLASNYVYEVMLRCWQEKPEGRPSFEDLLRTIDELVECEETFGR

[13] = molecular target: T1, Tyrosine-protein kinase Tec (Homo sapiens); conditions: at 1 µM
[14] = molecular target: Angiopoietin-1 receptor (Homo sapiens) (UniProt Q02763); conditions: at 0.1 µM
Chain of Angiopoietin-1 receptor (Homo sapiens) (Q02763 whole entry): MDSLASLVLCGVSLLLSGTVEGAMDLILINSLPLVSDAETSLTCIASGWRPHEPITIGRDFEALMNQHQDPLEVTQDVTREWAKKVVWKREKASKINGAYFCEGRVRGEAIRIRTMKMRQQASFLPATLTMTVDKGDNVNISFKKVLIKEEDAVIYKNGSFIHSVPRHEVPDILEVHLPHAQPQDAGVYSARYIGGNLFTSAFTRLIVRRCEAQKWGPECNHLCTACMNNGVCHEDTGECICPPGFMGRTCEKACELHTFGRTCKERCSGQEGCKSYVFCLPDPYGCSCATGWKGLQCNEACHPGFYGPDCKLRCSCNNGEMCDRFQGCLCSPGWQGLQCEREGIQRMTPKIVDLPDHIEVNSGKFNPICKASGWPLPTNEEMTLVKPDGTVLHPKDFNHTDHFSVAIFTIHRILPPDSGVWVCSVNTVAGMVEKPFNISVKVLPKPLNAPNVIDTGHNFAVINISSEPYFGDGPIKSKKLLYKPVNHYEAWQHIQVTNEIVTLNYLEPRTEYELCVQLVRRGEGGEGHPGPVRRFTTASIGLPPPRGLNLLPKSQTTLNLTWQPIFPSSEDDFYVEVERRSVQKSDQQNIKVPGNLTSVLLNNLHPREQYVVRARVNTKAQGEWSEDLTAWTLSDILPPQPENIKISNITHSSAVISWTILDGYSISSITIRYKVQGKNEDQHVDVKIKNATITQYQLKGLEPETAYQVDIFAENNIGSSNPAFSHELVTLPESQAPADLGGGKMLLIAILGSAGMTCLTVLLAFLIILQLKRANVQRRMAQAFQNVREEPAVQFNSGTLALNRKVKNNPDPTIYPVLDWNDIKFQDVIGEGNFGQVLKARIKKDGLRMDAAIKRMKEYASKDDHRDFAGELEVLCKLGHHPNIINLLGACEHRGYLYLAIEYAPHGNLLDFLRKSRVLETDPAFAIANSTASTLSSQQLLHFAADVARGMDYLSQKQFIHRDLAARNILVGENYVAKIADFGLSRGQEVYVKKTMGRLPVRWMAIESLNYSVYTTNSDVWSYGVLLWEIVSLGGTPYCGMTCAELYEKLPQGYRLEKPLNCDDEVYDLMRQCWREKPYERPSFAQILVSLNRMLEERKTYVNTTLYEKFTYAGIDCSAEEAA

[15] = molecular target: Angiopoietin-1 receptor (Homo sapiens) (UniProt Q02763); conditions: at 1 µM
[16] = molecular target: T2, Non-receptor tyrosine-protein kinase TNK1 (Homo sapiens) (UniProt Q13470); conditions: at 0.1 µM
T2 sequence (whole entry): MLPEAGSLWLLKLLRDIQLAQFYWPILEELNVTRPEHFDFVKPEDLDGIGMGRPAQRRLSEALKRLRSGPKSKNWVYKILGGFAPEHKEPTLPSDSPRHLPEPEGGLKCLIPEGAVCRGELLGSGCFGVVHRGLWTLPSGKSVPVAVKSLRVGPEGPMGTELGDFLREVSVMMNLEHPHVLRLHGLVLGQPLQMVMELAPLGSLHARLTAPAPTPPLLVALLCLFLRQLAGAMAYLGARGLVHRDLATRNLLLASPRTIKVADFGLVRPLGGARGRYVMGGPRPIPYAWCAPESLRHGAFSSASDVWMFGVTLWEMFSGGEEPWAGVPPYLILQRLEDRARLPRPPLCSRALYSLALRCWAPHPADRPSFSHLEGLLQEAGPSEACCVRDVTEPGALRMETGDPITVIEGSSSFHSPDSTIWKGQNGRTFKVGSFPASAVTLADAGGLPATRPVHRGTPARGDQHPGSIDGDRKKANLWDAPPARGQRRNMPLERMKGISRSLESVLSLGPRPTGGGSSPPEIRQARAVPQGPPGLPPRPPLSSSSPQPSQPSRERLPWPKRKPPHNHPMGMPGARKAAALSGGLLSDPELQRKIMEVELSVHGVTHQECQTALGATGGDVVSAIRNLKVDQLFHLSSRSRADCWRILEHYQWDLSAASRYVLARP

[17] = molecular target: T2, Non-receptor tyrosine-protein kinase TNK1 (Homo sapiens); conditions: at 1 µM
[18] = molecular target: Activated CDC42 kinase 1 (Homo sapiens) (UniProt Q07912); conditions: at 0.1 µM
Chain of Activated CDC42 kinase 1 (Homo sapiens) (Q07912 whole entry, looked up): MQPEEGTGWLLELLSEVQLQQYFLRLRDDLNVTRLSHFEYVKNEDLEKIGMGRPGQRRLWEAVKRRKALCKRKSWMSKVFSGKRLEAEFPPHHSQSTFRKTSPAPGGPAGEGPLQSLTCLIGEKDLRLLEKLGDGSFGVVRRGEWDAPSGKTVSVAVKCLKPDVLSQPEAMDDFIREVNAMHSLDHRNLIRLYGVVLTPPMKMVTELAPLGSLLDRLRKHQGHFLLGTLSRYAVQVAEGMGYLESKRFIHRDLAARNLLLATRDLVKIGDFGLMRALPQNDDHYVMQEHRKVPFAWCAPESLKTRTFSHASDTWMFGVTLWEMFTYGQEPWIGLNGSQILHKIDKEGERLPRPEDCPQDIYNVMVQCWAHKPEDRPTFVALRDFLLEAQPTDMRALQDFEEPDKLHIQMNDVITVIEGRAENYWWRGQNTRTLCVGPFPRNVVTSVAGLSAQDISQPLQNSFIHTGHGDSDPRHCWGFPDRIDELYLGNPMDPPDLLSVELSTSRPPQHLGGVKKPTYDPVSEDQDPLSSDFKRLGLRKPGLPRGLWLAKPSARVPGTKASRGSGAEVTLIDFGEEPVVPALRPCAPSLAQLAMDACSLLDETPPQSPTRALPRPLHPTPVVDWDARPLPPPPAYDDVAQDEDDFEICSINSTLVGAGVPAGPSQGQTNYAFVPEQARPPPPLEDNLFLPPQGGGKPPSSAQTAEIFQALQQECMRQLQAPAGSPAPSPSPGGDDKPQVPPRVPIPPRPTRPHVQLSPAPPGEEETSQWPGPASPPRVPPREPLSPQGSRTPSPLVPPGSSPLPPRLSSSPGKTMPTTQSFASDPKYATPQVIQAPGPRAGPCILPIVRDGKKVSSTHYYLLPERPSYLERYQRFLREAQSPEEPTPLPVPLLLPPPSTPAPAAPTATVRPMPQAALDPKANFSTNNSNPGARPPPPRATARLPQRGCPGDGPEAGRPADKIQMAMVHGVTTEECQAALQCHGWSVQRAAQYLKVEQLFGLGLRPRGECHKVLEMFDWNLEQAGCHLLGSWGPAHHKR

[19] = molecular target: Activated CDC42 kinase 1 (Homo sapiens) (UniProt Q07912); conditions: at 1 µM
[20] = molecular target: High affinity nerve growth factor receptor (Homo sapiens) (UniProt P04629); conditions: at 0.1 µM;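 also: each value is a mean of replicate percent inhibition readings against TRKA kinase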
Chain of High affinity nerve growth factor receptor (Homo sapiens) (P04629 33-796 limits assumed): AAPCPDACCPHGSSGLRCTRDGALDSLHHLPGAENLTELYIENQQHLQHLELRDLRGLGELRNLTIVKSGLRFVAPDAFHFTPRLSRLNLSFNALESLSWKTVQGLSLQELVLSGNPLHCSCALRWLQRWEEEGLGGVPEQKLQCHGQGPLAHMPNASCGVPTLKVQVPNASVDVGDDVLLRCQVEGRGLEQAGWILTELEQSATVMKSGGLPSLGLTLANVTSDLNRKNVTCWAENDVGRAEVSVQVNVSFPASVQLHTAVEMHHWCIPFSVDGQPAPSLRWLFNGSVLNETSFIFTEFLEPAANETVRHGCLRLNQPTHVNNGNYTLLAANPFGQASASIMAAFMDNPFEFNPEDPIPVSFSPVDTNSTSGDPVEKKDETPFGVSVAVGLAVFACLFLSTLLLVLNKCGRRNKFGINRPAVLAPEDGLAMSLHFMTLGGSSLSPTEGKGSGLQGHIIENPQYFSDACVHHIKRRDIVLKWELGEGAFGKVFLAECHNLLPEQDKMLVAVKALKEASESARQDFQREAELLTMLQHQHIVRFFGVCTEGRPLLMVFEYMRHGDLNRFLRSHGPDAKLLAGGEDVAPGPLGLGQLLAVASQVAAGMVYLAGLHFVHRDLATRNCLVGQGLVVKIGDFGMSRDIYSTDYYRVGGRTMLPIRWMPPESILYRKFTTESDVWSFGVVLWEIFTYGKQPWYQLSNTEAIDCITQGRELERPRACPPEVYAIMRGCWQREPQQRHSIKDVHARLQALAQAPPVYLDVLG

Chain of Proto-oncogene tyrosine-protein kinase receptor Ret (Homo sapiens), P07949 [Y791F] (P07949 whole entry Y791F): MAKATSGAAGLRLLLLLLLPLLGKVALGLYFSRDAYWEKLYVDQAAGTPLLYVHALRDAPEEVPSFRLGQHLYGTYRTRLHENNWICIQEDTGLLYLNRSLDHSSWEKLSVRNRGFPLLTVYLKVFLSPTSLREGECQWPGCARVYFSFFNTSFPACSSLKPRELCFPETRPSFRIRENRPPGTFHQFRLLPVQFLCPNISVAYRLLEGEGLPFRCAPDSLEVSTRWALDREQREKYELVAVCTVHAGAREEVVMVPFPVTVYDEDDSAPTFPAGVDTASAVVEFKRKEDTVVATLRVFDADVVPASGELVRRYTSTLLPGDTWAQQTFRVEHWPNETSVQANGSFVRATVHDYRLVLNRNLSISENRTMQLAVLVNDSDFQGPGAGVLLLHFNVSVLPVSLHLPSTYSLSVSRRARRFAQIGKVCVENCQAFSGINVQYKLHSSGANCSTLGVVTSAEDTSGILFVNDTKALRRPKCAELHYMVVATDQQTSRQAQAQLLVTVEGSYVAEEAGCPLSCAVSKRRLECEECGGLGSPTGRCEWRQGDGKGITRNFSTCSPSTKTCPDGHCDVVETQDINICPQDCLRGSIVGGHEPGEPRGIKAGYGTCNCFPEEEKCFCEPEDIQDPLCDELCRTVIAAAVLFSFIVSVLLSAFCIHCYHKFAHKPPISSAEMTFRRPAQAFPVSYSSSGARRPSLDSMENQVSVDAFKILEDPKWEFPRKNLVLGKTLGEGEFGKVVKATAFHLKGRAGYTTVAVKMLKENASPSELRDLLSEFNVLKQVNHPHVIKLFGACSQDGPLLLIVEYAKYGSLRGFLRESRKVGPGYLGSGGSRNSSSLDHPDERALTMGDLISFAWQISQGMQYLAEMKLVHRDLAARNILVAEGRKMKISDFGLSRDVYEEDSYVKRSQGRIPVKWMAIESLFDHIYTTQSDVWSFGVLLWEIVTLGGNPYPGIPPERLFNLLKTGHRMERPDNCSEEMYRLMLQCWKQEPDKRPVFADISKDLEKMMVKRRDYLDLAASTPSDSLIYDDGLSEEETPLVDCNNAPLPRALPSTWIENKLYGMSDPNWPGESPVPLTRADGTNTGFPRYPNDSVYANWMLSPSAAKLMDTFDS

For CCN(CC)S(=O)(=O)c1ccc(OC)c(Nc2ncc(-c3ccccc3)o2)c1, the inhibition [1] was 35.7%, the inhibition [2] was 4% and the inhibition [3] was -1.9%. The inhibition [4] was 1.91%, the inhibition [5] was 19% and the inhibition [6] was 9.87%. The inhibition [7] was 56.4%, the inhibition [8] was 1.97% and the inhibition [9] was 3.53%. It also gave an inhibition [10] of 0.84%, an inhibition [11] of -0.04% and an inhibition [12] of 2.99%. It also gave an inhibition [13] of 11.9%, an inhibition [14] of 4.38% and an inhibition [15] of 14%. The inhibition [16] was 15.6%, the inhibition [17] was 72.1% and the inhibition [18] was -0.01%. It also gave an inhibition [19] of 1.62% and an inhibition [20] of 4.25%.
For CNC(=O)c1cccc(C#Cc2cncnc2Nc2ccc(OCc3cccc(F)c3)c(Cl)c2)c1, the inhibition [1] was 20.7%, the inhibition [2] was 0.58% and the inhibition [3] was 0.88%. The inhibition [4] was -2.5%, the inhibition [5] was 1.03% and the inhibition [6] was -0.84%. The inhibition [7] was 5.22%, the inhibition [8] was 0.46% and the inhibition [9] was 1.17%. It also gave an inhibition [10] of -6.37%, an inhibition [11] of 0.47% and an inhibition [12] of 0.86%. It also gave an inhibition [13] of 2.99%, an inhibition [14] of -0.1% and an inhibition [15] of 2.32%. For the same molecule, the inhibition [16] was -0.06%, the inhibition [17] was 10.8% and the inhibition [18] was -0.6%. The inhibition [19] was 0.21% and the inhibition [20] was -0.85%.
CC(C)COC(=O)c1ccc2c(c1)/C(=C/Nc1ccc(S(N)(=O)=O)cc1)C(=O)N2 was tested, and the inhibition [1] was 69.9%, the inhibition [2] was -0.4% and the inhibition [3] was 16.7%. The inhibition [4] was 1.71%, the inhibition [5] was 15.3% and the inhibition [6] was 2.28%. For the same molecule, the inhibition [7] was 39.5%, the inhibition [8] was 5.32% and the inhibition [9] was 3.32%. For the same molecule, the inhibition [10] was 4.14%, the inhibition [11] was -2.67% and the inhibition [12] was 0.3%. For the same molecule, the inhibition [13] was 6.56%, the inhibition [14] was 0.75% and the inhibition [15] was 7.91%. The inhibition [16] was -3.82%, the inhibition [17] was 5.07% and the inhibition [18] was -0.91%. The inhibition [19] was 0.01% and the inhibition [20] was 2.03%.
CN(C)CCOc1ccc(-c2nc(-c3ccncc3)c(-c3ccc4c(c3)CC/C4=N\O)[nH]2)cc1 was tested, and the inhibition [1] was 20.2%, the inhibition [2] was -1.14% and the inhibition [3] was 7.41%. The inhibition [4] was 3.61%, the inhibition [5] was 5.38% and the inhibition [6] was 0.25%. The inhibition [7] was 11.9%, the inhibition [8] was -1.81% and the inhibition [9] was -0.6%. The inhibition [10] was -2.98%, the inhibition [11] was -0.9% and the inhibition [12] was 4.78%. It also gave an inhibition [13] of 5.79%, an inhibition [14] of 2.29% and an inhibition [15] of 11.9%. For the same molecule, the inhibition [16] was 2.5%, the inhibition [17] was 10.2% and the inhibition [18] was 1.21%. The inhibition [19] was 2.51% and the inhibition [20] was 2.02%.
O=C(O[C@H]1CN[C@H](C#Cc2cc3ncnc(Nc4ccc(Cc5ccccc5)cc4)c3s2)C1)N1CCOCC1 showed an inhibition [1] of 4.61%, an inhibition [2] of 2.34% and an inhibition [3] of 3.27%. For the same molecule, the inhibition [4] was -0.61%, the inhibition [5] was 2.78% and the inhibition [6] was 3.84%. The inhibition [7] was 7.75%, the inhibition [8] was -3.02% and the inhibition [9] was -2.02%. It also gave an inhibition [10] of -0.1%, an inhibition [11] of -3.86% and an inhibition [12] of -0.07%. It also gave an inhibition [13] of 4.05%, an inhibition [14] of -0.43% and an inhibition [15] of 2.3%. For the same molecule, the inhibition [16] was 0.66%, the inhibition [17] was 5.45% and the inhibition [18] was 0.74%. It also gave an inhibition [19] of 0.96% and an inhibition [20] of 1.4%.
For CS(=O)(=O)CCNCc1coc(-c2ccc3ncnc(Nc4ccc(OCc5ccccc5)cc4)c3c2)c1, the inhibition [1] was 8.25%, the inhibition [2] was -5.7% and the inhibition [3] was 2.31%. It also gave an inhibition [4] of 4.75%, an inhibition [5] of 4.27% and an inhibition [6] of 8.85%. For the same molecule, the inhibition [7] was 10.9%, the inhibition [8] was 3.44% and the inhibition [9] was 3.19%. The inhibition [10] was 2.29%, the inhibition [11] was 3.66% and the inhibition [12] was 4.07%. For the same molecule, the inhibition [13] was 6.39%, the inhibition [14] was 3.15% and the inhibition [15] was 4.19%. The inhibition [16] was 4.53%, the inhibition [17] was 7.58% and the inhibition [18] was 1.22%. The inhibition [19] was 2.21% and the inhibition [20] was 1.72%.
In the case of CCOc1ccc2c(-c3ccnc(Nc4cccc(C(F)(F)F)c4)n3)cnn2n1, the inhibition [1] is reported as 12.4%, the inhibition [2] is reported as 4.92% and the inhibition [3] is reported as -3.11%. It also gave an inhibition [4] of 2.05%, an inhibition [5] of 15% and an inhibition [6] of 4.83%. The inhibition [7] was 3.76%, the inhibition [8] was -3.13% and the inhibition [9] was -1.56%. It also gave an inhibition [10] of -1.67%, an inhibition [11] of -6.38% and an inhibition [12] of -0.08%. For the same molecule, the inhibition [13] was 4.44%, the inhibition [14] was 1.3% and the inhibition [15] was 7.44%. It also gave an inhibition [16] of -0.72%, an inhibition [17] of 14.7% and an inhibition [18] of 0.55%. For the same molecule, the inhibition [19] was 0.5% and the inhibition [20] was 0.72%.
